Experimental data from PubChem BioAssay (NCI).
Compounds without any hit were thinned out: in the full panel of roughly 79,000, 15% have a hit. Unmarked numbers belong to inactive results. Active and inactive are the calls of the source. Rule as the data show it: active = growth inhibition above about 70%; inactive = the rest.

Assays:
[1] = NCI Yeast Anticancer Drug Screen. Data for the rad50 strain (AID 155);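 also: 0% = growth of vehicle-only cultures of the same strain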; conditions: S. cerevisiae rad50 strain growth inhibition; at 50.0 µM; hits give high values
Method in brief: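 Compounds were tested on a yeast strain with an engineered DNA damage repair alteration; the reported value is growth inhibition normalised to vehicle treatment.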

[2] = NCI Yeast Anticancer Drug Screen. Data for the mec2-1 strain (AID 157); conditions: S. cerevisiae mec2-1 strain, at 50.0 µM, hits give high values
Method in brief: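 Compounds were applied to mec2-1 yeast cells. Their growth was then compared with that of vehicle-treated cultures to give growth inhibition.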

[3] = NCI Yeast Anticancer Drug Screen. Data for the sgs1 mgt1 strain (AID 161);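 also: 0% = growth of cultures given vehicle only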; conditions: S. cerevisiae sgs1 mgt1 strain, at 50.0 µM, hits give high values
Method in brief: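 This yeast growth screen uses a strain with defined DNA-repair lesions; compound-treated growth is compared with vehicle-treated growth.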

[4] = NCI Yeast Anticancer Drug Screen. Data for the cln2 rad14 strain (AID 165);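 also: 0% = growth equal to vehicle treated cultures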; conditions: S. cerevisiae cln2 rad14 strain, at 50.0 µM, hits give high values
Method in brief: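 Strain: cln2 rad14 yeast, altered in cell cycle control and DNA damage repair. Read-out: growth inhibition vs vehicle.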

[5] = NCI Yeast Anticancer Drug Screen. Data for the bub3 strain (AID 167); conditions: S. cerevisiae bub3 mutant strain, at 50.0 µM, hits give high values
Method in brief: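 Growth of a checkpoint-deficient yeast mutant is measured after compound exposure. Values represent inhibition relative to vehicle.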

[6] = NCI Yeast Anticancer Drug Screen. Data for the mlh1 rad18 strain (AID 175); conditions: S. cerevisiae mlh1 rad18 strain growth inhibition; at 50.0 µM; hits give high values
Method in brief: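 A repair-deficient yeast strain is exposed to test compound, and growth is scored relative to vehicle-treated controls.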

Row | Structure (SMILES) | growth inhibition [1] | growth inhibition [2] | growth inhibition [3] | growth inhibition [4] | growth inhibition [5] | growth inhibition [6]
1 | CCC1(c2ccccc2)Nc2ccccc2C1=Nc1ccccc1 (centres undefined) | 20.1% | 15.5% | 20.2% | 9.5% | 11.7% | 27.4%
2 | Cn1cnc(N)c1S(N)(=O)=O | -11.8% | 2.45% | 9.7% | -6% | -6.3% | 26.1%
3 | Cc1ccc(C(=O)CSC2=NCCN2)cc1Cl | -9.75% | -21.8% | -12.6% | -2.2% | -11.9% | 19.2%
4 | CCc1occc(=O)c1O | 16.6% | -6.95% | -1.75% | 1.75% | 16.8% | -9.1%
5 | S=C(Cc1ccc2ccccc2c1)N1CCOCC1 | 29.4% | 1.95% | -2.1% | 23.6% | 30.4% | 12.9%
6 | CN(C)c1ccc(/C=C(\C#N)c2cccc(F)c2)cc1 | -4.85% | 0.3% | 1.5% | -14.2% | 3.4% | -20.2%
7 | O=C(O)c1ccc(CC2CCCC2)cc1 | 30.8% | 25.9% | 21.4% | -8.2% | -2.35% | 8.85%
8 | C=C1CC(C)(Cn2c(N)nc3nc[nH]c3c2=O)OC1=O (centres undefined) | 11.7% | 5.95% | 11.1% | 12.9% | 14.1% | 4.8%
9 | Cc1nc(C)c(C(=O)NN)cc1C(=O)NN | 9.05% | -3.7% | -4.6% | 7.45% | -0.7% | -14.7%
10 | C=Cc1c2ccccc2cc2c1ccc1ccccc12 | 89.3% (active) | 95.2% (active) | 93.5% (active) | 87.2% (active) | 93.3% (active) | 95.2% (active)
11 | COc1cc(OC)c(-c2cc(C(=O)O)c3cc4ccccc4cc3n2)c(OC)c1 | 18.2% | 23.2% | 24.1% | 16.7% | 21.6% | 32%
12 | CCC(=O)NCC(=O)O | -4.15% | -10.6% | -16.1% | 0.3% | 8.15% | -6.15%
13 | Cn1c2nc(=O)n(-c3ccccc3)c(=O)c-2nc2c1CCCC2 | -4.95% | -10.7% | 1.55% | -6.45% | 3.9% | -60.7%
14 | CN(C)CCOC(=O)C(C)(C)Sc1ccc(Cl)cc1 | 11.1% | 23.3% | 26.4% | -5.35% | 0.4% | 25.5%
15 | O=C(N[C@H](CO)[C@H](O)c1ccc([N+](=O)[O-])cc1)C(Cl)Cl | 25.2% | -4.05% | 28.9% | 9.55% | 35.6% | 10.7%
16 | COC1=CC(=O)C(C2CC(=O)c3c(O)cc(O)cc3O2)=CC1=O (centres undefined) | -4.2% | 0.85% | 11.2% | 7.95% | -20.8% | -63.9%
17 | COc1cc(C(C)(C)C)c2oc3c(c2c1)C(=O)C(C(C)(C)C)=CC3(OC)OC | 13.4% | -6.75% | -17% | 6.4% | 2.25% | -1.65%
18 | CN(C)CCCNC(=S)S | -17% | -28.6% | 5.25% | 11.2% | -22.1% | -4.35%
19 | CCC(CO)(C(=O)O)c1ccccc1 (centres undefined) | 1.85% | 22.2% | 4.95% | 46.9% | 4.6% | 2.3%
20 | O=C(Nc1cc(Cl)c(Cl)cc1Cl)N1CCOCC1 | 0.15% | -30.7% | -11.2% | 5.25% | -6.1% | -5.15%

Row | Structure (SMILES) | growth inhibition [1] | growth inhibition [2] | growth inhibition [3] | growth inhibition [4] | growth inhibition [5] | growth inhibition [6]
21 | CCOC(=O)c1cc2c(C(=O)c3ccc([N+](=O)[O-])cc3)c(C(C)=O)ccc2[nH]1 | 3.15% | -0.45% | -1.2% | -3.55% | 19% | -45.6%
22 | CC(C)NC(=O)Nc1cccc(Cl)c1 | 0.75% | 7.2% | 17.7% | -18.8% | -23.2% | -1%
23 | CCO/C([O-])=C(\C=N\S(=O)(=O)c1ccc(C)cc1)[n+]1ccccc1 | 8.8% | 13.8% | 5.1% | -20.2% | -3.85% | 2.65%
24 | COc1cccc2c(Cl)c3ccc(Cl)cc3nc12 | 11.4% | 5.25% | 0.8% | -39.1% | -18.9% | 15.8%
25 | C/C(=N/NC(N)=S)c1c[nH]c(=O)[nH]c1=O | -3% | -16.6% | -4.45% | -9.6% | -5.95% | -7.35%
26 | Cc1ccc(NC(=O)C(=O)Cc2cccc[n+]2[O-])cc1C | 25.4% | 13.1% | -4.1% | 12.2% | 9.05% | -6.1%
27 | N#Cc1c(-c2ccccc2)nc(-c2ccccc2)sc1=S | 12.1% | -0.7% | 42% | 4.55% | 48.1% | 73.8% (active)
28 | O=[N+]([O-])c1cccc(-c2cc(-c3cccs3)cc(-c3ccccc3)n2)c1 | 6.7% | 3.95% | -1.95% | -1.4% | 2.85% | 4.95%
29 | CC(=O)Nc1ccccc1C | 11.9% | -7.1% | -0.55% | -5.65% | 5.2% | 3.05%
30 | CC1(C)OC(=O)N=C1c1cccc(Cl)c1 | -12.3% | -17.8% | -15.9% | -5.9% | 4.25% | -3.7%
31 | COC(=O)C(=O)C(C(=O)C(N)=O)c1nc2ccc(C(=O)c3ccccc3)cc2[nH]c1=O (centres undefined) | 0.35% | 5.45% | -17.2% | -9.25% | -19.1% | 9.85%
32 | CC(O)COC(C)c1ccccc1 (centres undefined) | 9.05% | 0.3% | -0.7% | 5.35% | -6.45% | 2.1%
33 | OCC(O)c1ccc(Cl)cc1 (centres undefined) | -23% | -17.6% | -14.8% | -14% | -15.8% | -0.3%
34 | c1cnn([B-]2(n3cccn3)n3ccc[n+]3[B-](n3cccn3)(n3cccn3)n3ccc[n+]32)c1 | 0.85% | -11.6% | 9.2% | -8.85% | 14.1% | -4.05%
35 | N#CCCSC(=S)C1CCCCC1=N (centres undefined) | -5.3% | 0.8% | 12.8% | -112% | -24.9% | -2.25%
36 | O=c1ccn(-c2ccccn2)c(=O)n1-c1ccccn1 | 18.9% | -15.9% | 2.95% | 24.3% | -6.35% | -31.8%
37 | CCOC(=O)/C=C(\N=P(c1ccccc1)(c1ccccc1)c1ccccc1)C(F)(F)C(F)(F)C(F)(F)C(F)(F)C(F)(F)F | 19.4% | 4% | 32.4% | 18.4% | 20.2% | 45.2%
38 | COC(=O)CN(c1c(C)cc(C)c(N)c1C)S(=O)(=O)c1ccccc1 | 0.2% | 15.9% | 4.65% | 5.4% | -11.3% | -25.3%
39 | CCN(CC)CCCS/C(N)=N\S(=O)(=O)c1ccc(N)cc1 | -6.35% | -41% | -20.2% | -7.8% | -0.5% | -16.6%
